Measurements from PubChem BioAssay (NCI).
The panel holds about 83,000 compounds, 20% with a hit somewhere; the sample as a whole holds those more often.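 Note: values are percent growth. 100 is the growth of untreated cells, values between 100 and 0 indicate rising inhibition; between -100 and 0 indicates cell death.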 Values without a mark were called inactive. Calls of active or inactive are those of the source. The calls were made as follows: active = growth percent below 10; inactive = the rest.

Tests used:
Assay in all cases: NCI-60 one-dose screen, 48 h (100 = growth as untreated, 0 = no growth, -100 = all killed)
Details in all cases: 10 µM unless noted
[1] = test system: SR leukemia
[2] = test system: RPMI-8226 leukemia
[3] = test system: OVCAR-8 ovarian
[4] = test system: OVCAR-5 ovarian
[5] = test system: OVCAR-4 ovarian
[6] = test system: SK-OV-3 ovarian
[7] = test system: IGROV1 ovarian
[8] = test system: OVCAR-3 ovarian
[9] = test system: HS 578T breast
[10] = test system: NCI/ADR-RES ovarian
[11] = test system: T-47D breast
[12] = test system: BT-549 breast
[13] = test system: MDA-MB-435 melanoma
[14] = test system: SW-620 colon
[15] = test system: HCT-116 colon
[16] = test system: HCC-2998 colon
[17] = test system: KM12 colon
[18] = test system: MDA-MB-468 breast
[19] = test system: MCF7 breast

| Structure (SMILES) | growth [1] | growth [2] | growth [3] | growth [4] | growth [5] | growth [6] | growth [7] | growth [8] | growth [9] | growth [10] | growth [11] | growth [12] | growth [13] | growth [14] | growth [15] | growth [16] | growth [17] | growth [18] | growth [19] |
| --- | --- | --- | --- | --- | --- | --- | --- | --- | --- | --- | --- | --- | --- | --- | --- | --- | --- | --- | --- |
| CCOC(=O)c1ccc(Nc2nc(NN)nc(-c3ccc(F)cc3)c2C#N)cc1 | 72.4% | 103% | 112% | 99.5% | 98.3% | 116% | 109% | 103% | 100% | 110% | 94.7% | 111% | 111% | 111% | 102% | 105% | 109% | 119% | – |
| COc1ccc(-c2ccnc(SCc3cc4ccccc4[nH]c3=O)n2)cc1 | 14.9% | 65.5% | 56.3% | 82.1% | 41.5% | 82.4% | 75% | 81.6% | 48.2% | 26.9% | 70.2% | 29.7% | 1.7% (active) | 35.1% | 31% | 59.6% | 57.3% | 6.26% (active) | – |
| C=C1CC[C@@H]2[C@]3(C)COC(c4cn[nH]c4-c4cccc(Cl)c4)O[C@@H]3CC[C@@]2(C)[C@@H]1C/C=C1/C(=O)OCC1O (stereo partly drawn) | 14.7% | -11.7% (active) | -23.3% (active) | -62% (active) | 35.2% | 49.6% | -44.1% (active) | -62% (active) | 26.8% | -56.4% (active) | -2.68% (active) | -92.4% (active) | -32.5% (active) | -57.6% (active) | -91.6% (active) | -91.2% (active) | -25.2% (active) | -84.3% (active) | – |
| O=c1oc2ccc(Br)cc2cc1C1=CSc2nc3sc4c(c3c(=O)n2N=C1)CCCC4 | 86.6% | 101% | 99.9% | 102% | 86.1% | 80.3% | 90.8% | 115% | 93.1% | 106% | 76.9% | 95.4% | 95.1% | 108% | 96.4% | 125% | 97.6% | 104% | – |
| O=C(C1=CNC(=S)NC1c1ccc(O)cc1)c1cc2ccccc2oc1=O (stereo not drawn) | 75.5% | 88.7% | 100% | 109% | 96.1% | 93.2% | 108% | 101% | 97.8% | 106% | 112% | 83.7% | 105% | 104% | 101% | 102% | 95.8% | 99.5% | – |
| COc1c(F)ccc(C(=O)Nc2ccc3nc(NC(=O)C4CCCN(S(=O)(=O)c5ccc(Cl)cc5)C4)sc3c2)c1F (stereo not drawn) | 44.8% | 53.8% | 97.2% | 97% | 86.2% | 97.2% | 72.9% | 92% | 60.2% | 74% | 52.6% | 62.4% | 101% | 97.2% | 65.3% | 103% | 78.7% | 80.2% | – |
| COc1cc(-c2nc3cc(Cl)c(Cl)cc3[nH]2)ccc1OCc1nnc(-c2cccs2)o1 | 31.1% | 59.2% | 38% | 83.3% | 40.8% | 47.8% | 59.4% | 91.2% | 63.9% | 39.5% | 84% | 28.1% | 55.2% | 33% | 29% | 43.9% | 71.5% | 46.4% | 3.79% (active) |
| CC12CC[C@@H]3[C@]4(C)COC(c5cn[nH]c5-c5ccc(Br)cc5)O[C@@H]4CC[C@@]3(C)[C@@H]1CC(C1=CCOC1=O)O2 (stereo partly drawn) | 40.6% | 24.9% | 62.6% | 81.5% | 36.1% | 73.5% | 50.3% | 56% | 55.6% | 51.9% | 16.3% | 21.7% | 51.8% | 62.1% | 23.4% | 55.8% | 39% | – | – |
| CCCSc1nc(NCCc2c[nH]c3ccccc23)c(C#N)c(-c2ccccc2)n1 | 8.87% (active) | 44.5% | 82.1% | 91.8% | 82.1% | 91% | 100% | 100% | 66.8% | 69% | 16.1% | 89.3% | 83.4% | 56.9% | 32% | 59.9% | 42.1% | 53.8% | 24.9% |
| Brc1ccc(-c2n(Cc3ccc4ccccc4c3)c(-c3ccccc3)c(-c3ccccc3)[n+]2Cc2ccc3ccccc3c2)cc1 | -36.8% (active) | -38% (active) | -77.4% (active) | -100% (active) | -83.3% (active) | -96.7% (active) | -81.7% (active) | -79% (active) | -46.3% (active) | -78.2% (active) | -76.7% (active) | -96.7% (active) | -91% (active) | -86% (active) | -97.9% (active) | -88.9% (active) | -93.4% (active) | -71.2% (active) | -69.8% (active) |
| COc1ccc(/C=C/c2nc3ccccc3c(=O)n2CC(=O)Nc2ccc(Cl)cc2)cc1 | 70.8% | 84% | 27% | 92.7% | 17.2% | 78.7% | 96.5% | 50% | 23.3% | 56.1% | 66.5% | 63.6% | 90.5% | 73.9% | 35.4% | 116% | 61.3% | 98% | – |
| COc1c(F)ccc(C(=O)Nc2ccc3nc(NC(=O)C4CCCN(S(=O)(=O)c5cccc(Br)c5)C4)sc3c2)c1F (stereo not drawn) | 55.9% | 51.7% | 104% | 104% | 73.6% | 112% | 86.8% | 106% | 56.6% | 85.3% | 60.9% | 74.5% | 90.7% | 94.5% | 67.9% | 125% | 78.7% | 98.1% | – |
| CC1=C(C#N)C2=NNCC(c3ccccc3)=NN2C(c2ccccc2)=C1 | 96% | 110% | 111% | 114% | 112% | 101% | 109% | 111% | 107% | 112% | 98.8% | 104% | 106% | 98% | 101% | 118% | 107% | 124% | – |
| Cn1cc(-c2cc(N)n3nc(-c4cn(C)c5ccc(Cl)cc45)cc3n2)c2ccccc21 | 99.7% | 109% | 104% | 108% | 111% | 105% | 111% | 122% | 113% | 105% | 101% | 118% | 101% | 114% | 104% | 105% | 109% | 96.4% | 98.8% |
| C=C1CC[C@@H]2[C@]3(C)COC(c4cn[nH]c4-c4cccc(Br)c4)O[C@@H]3CC[C@@]2(C)[C@@H]1C/C=C1/C(=O)OCC1O (stereo partly drawn) | 12.7% | -6.49% (active) | -42.5% (active) | -76.2% (active) | 10.8% | -33% (active) | -60.2% (active) | -97.6% (active) | 5.38% (active) | -50.1% (active) | -6.99% (active) | -94.2% (active) | -50.2% (active) | -81.1% (active) | -95.9% (active) | -100% (active) | -67.1% (active) | -95.4% (active) | – |
